High-throughput results as filed in PubChem BioAssay.
Shown are actives, neighbours in structure and some others; about 1.5% of the full set was active somewhere.
gsp antagonist – antagonists of gsp mutant (McCune-Albright syndrome); gsp-mutant cells, cAMP HTRF, 30 min; Potency, µM (series often up to 76.9 µM), for inactives: at the highest dose activity change, negative = inhibition, usual class: inhibitors; actives 0.4% (n = 340,000); AID 624288; calls by dose curve; cell line not stated here;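 further: intracellular cAMP measured with PDE inhibitor Ro 20-1724 present during compound exposure; potency means the concentration at half of the fitted maximal effect; on the % scale 0 is the no-effect control and ±100 the full control effect; nearly all actives have a fitted effect of over 65% in size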
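G418-selected cells were plated in DMEM/10% FBS for 16-24 h at 37C, then treated with compounds plus the PDE inhibitor […] (300 uM solution added) for 30 min at 37C. Intracellular cAMP was measured by HTRF after 30 min lysis at room temperature.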
gsp ag – agonists of gsp mutant (McCune-Albright syndrome) | gsp mutant cells, cAMP HTRF, 30 min | Potency, µM (doses to about 76.9 µM), for inactives: at the top dose activation (cAMP increase), actives largely listed as activators | actives 0.13% (n = 340,000); active means well fitted activation curve with a large enough effect; inconclusive means small, poorly fitted or top-dose-only effect, or another doubt; inactive means no such curve, though single readings can be large or run the other way; cell line not stated here;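 further: phosphodiesterase inhibitor Ro 20-1724 added with compounds to block cAMP breakdown; potency means the concentration at half of the fitted maximal effect; nearly all actives have a fitted effect of over 60% in size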
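Cells in DMEM/10% FBS with G418 were pretreated with compounds in DMSO plus […] (300 uM stock) for 30 min at 37C. cAMP was measured by HTRF (cAMP-d2 plus anti-cAMP antibody-K) after 30 min at room temperature.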
IDH1 R132H inh – inhibitors of human mutant IDH1 R132H. AID 602179. actives 0.093% (n = 390,000). IDH1-R132H enzyme, NADPH consumption, diaphorase/resazurin fluorescence. Potency, µM (titrated, usually from 76.6 µM), without a hit: top-dose activity change, negative = inhibition, actives largely listed as inhibitors. O75874; further: potency means the concentration at half of the fitted maximal effect; on the % scale 0 is the no-effect control and ±100 the full control effect; nearly all actives have a fitted effect of over 65% in size
Target sequence (O75874 whole entry R132H, stated change not applied): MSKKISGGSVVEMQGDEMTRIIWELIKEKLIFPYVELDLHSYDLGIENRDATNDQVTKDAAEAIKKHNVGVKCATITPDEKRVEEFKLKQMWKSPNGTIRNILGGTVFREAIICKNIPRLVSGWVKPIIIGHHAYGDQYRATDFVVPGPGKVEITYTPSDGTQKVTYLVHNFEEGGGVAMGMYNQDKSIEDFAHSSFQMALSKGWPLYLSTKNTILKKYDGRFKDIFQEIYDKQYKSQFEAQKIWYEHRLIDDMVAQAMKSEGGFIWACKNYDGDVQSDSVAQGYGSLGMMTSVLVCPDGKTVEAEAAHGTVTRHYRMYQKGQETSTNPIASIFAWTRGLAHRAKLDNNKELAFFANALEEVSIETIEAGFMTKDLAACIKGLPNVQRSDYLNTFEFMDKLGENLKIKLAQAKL
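IDH1-R132H (0.5 ug/mL dispensed) in pH 7.5 Tris buffer was preincubated 30 min with compound, then given a substrate mix of 0.016 mM NADPH and 2 mM alpha-KG for 80 min at room temperature; remaining NADPH was read by diaphorase/resazurin fluorescence.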
IL-2 act – activates IL-2 in a cell-based reporter assay; AID 652025; IL-2 activation reporter assay, cell-based qHTS; stimulated with anti-CD3/CD4/CD28 beads; in transgenic mouse T cells; actives 0.065% (n = 360,000); activation, % (series mostly up to about 46 µM); in the data active means activation above about 50%; inconclusive means mostly about 30% to 49%; further: 0% is about no effect
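Unstimulated transgenic mouse T cells, 750 per well, received compound and, after 60 minutes, anti-CD3/anti-CD4 bead plus anti-CD28 stimulation. EGFP and DsRed were quantified after 18 hours.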
BRCA1 expr act – increases BRCA1 expression. MCF7-BRCA1-FFLuc reporter, luminescence, 48 h; response scale: scaled: vehicle 0%, 10 µM genistein 100%. Potency, µM (top dose mostly 46.1 µM), inactives show at the top dose activation, actives largely listed as activators. actives 1.1% (n = 380,000); further: potency means the concentration at half of the fitted maximal effect; nearly all actives have a fitted effect of over 80% in size
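Reporter cells (MCF7, BRCA1 promoter-firefly luciferase) received library compounds across a concentration series for 48 h. End-point luminescence was measured and concentration-effect curves derived after normalization.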
* hit, by the source's call; ! = not active in a repeat; [ ] = another dose, or the depositor's remark. Unless noted, the call rests on the fitted dose curve; in most records, active means well fitted curve in the direction sought with a large enough effect; inconclusive means small, poorly fitted or top-dose-only effect, or another doubt; inactive means no such curve, though single readings can be large; an effect the other way counts as inactive or inconclusive.

For O=C(C1=C[C@@H](c2ccc(C(F)(F)F)cc2)C[C@@H](OCCCCO)O1)N1CCCCCCC1 the results were gsp antagonist 11µM*, IDH1 R132H inh -9%, IL-2 act 0 and BRCA1 expr act -12%.
For Cc1occc1C(=O)N1CCCC(N2CCN(c3cccc(Cl)c3)CC2)C1 (configuration not stated) the results were gsp antagonist -4%, gsp ag -26%, IDH1 R132H inh 0%, IL-2 act -6 and BRCA1 expr act -18%.
Screening Cn1cnc2cc(NCc3ccc(Cl)cc3)ccc21 returned gsp antagonist 1%, gsp ag -96%, IDH1 R132H inh 7%, IL-2 act 1 and BRCA1 expr act 5µM*.
C=Cn1cc(CNC[C@H]2O[C@@H](n3ccc(N)nc3=O)[C@H](O)[C@@H]2O)c(C)n1 was read as gsp ag -42%, IDH1 R132H inh 7%, IL-2 act 2 and BRCA1 expr act 4%.
`CNc1nnc(CSc2nc3ccccc3s2)s1` gave gsp antagonist -10%, gsp ag -56%, IDH1 R132H inh 2%, IL-2 act -1 and BRCA1 expr act 11µM*.
Screening O=C1c2ccccc2NC(c2ccc(Br)o2)N1O (configuration not stated) returned IL-2 act 1 and BRCA1 expr act 11µM*.
Screening COc1ccccc1-c1ccc(Nc2cccc(C(F)(F)F)c2)nn1 returned gsp antagonist -3%, gsp ag inconclusive, IDH1 R132H inh 6%, IL-2 act 0 and BRCA1 expr act -6%.
`NNc1ccc(Cl)c(C(=O)O)c1` gave gsp antagonist 3%, gsp ag inconclusive, IDH1 R132H inh -1%, IL-2 act 3 and BRCA1 expr act 11µM*.
For Clc1ccc(C2=NNC(=NCc3ccccc3)SC2)cc1 the results were gsp antagonist 7.1µM*, gsp ag 12%[15.4 µM], IDH1 R132H inh 0%, IL-2 act -1 and BRCA1 expr act 3%.
`c1ccc2sc(N3CCCCC3)nc2c1` gave gsp antagonist 6%, gsp ag 17%, IDH1 R132H inh -1%, IL-2 act -1 and BRCA1 expr act 4.5µM*.
`C[C@@H]1CN([C@@H](C)CO)S(=O)(=O)c2ccc(Br)cc2O[C@H]1CN(C)C(=O)c1ccccc1F` gave gsp ag inconclusive, IDH1 R132H inh -5%, IL-2 act -3 and BRCA1 expr act 1%.
CCOC(=O)Cc1ccc2sc(-c3ccccc3)nc2c1 was read as gsp antagonist -12%, gsp ag -3%, IDH1 R132H inh 5%, IL-2 act 0 and BRCA1 expr act 4.5µM*.
Screening O=C(Nc1cc(Cl)ccc1Cl)c1cc(S(=O)(=O)N2CCc3ccccc3C2)ccc1F returned IDH1 R132H inh -2%.
Screening COC(=O)c1ccc(N2NC(=O)/C(=C/c3cc(OC)c(OC)c(OC)c3)C2=O)cc1 returned gsp antagonist 13µM*, gsp ag inconclusive, IDH1 R132H inh 0%, IL-2 act 0 and BRCA1 expr act 12%.
For CC(=O)c1cccc(NC(=O)C(C)OC(=O)c2ccc(S(C)(=O)=O)c([N+](=O)[O-])c2)c1 (configuration not stated) the results were BRCA1 expr act -7%.
Screening COc1cccc2c1cc1c(=O)n(CC(=O)NC3CC3)nc(C)n12 returned IDH1 R132H inh 0%.
For CCOc1nc(Nc2ccccc2F)nc(OCC)n1 the results were gsp antagonist 3%, gsp ag 23%, IDH1 R132H inh 7%, IL-2 act 1 and BRCA1 expr act 3%.
CN1CCN(c2ccc(NC(=S)NC(=O)/C=C/c3ccco3)cc2)CC1 was read as gsp antagonist 3%, gsp ag -13%, IDH1 R132H inh 19%, IL-2 act -1 and BRCA1 expr act 4.5µM*.
For COc1ccc(CCN2C(=O)C(O)=C(C(=O)c3ccco3)C2c2cccs2)cc1OC (configuration not stated) the results were gsp antagonist 32%, gsp ag 18µM*, IDH1 R132H inh 20%, IL-2 act -2 and BRCA1 expr act -20%.
Screening COc1ccc(C(=O)NCCS(=O)(=O)NCCc2ccccc2)cc1 returned gsp antagonist -2%, gsp ag 21%[15.4 µM], IDH1 R132H inh -7%, IL-2 act -1 and BRCA1 expr act 4.5µM*.
Screening Cc1ccc(OCc2nnc(NC(=O)c3cccnc3)s2)cc1 returned gsp antagonist 7.9µM*, gsp ag -1%, IDH1 R132H inh 1%, IL-2 act 0 and BRCA1 expr act 51%.
Cc1ccc(Cn2c(CNC(=O)c3ccc(Cl)c([N+](=O)[O-])c3)nc3cccnc32)cc1 was read as IDH1 R132H inh -12%.
Screening Cc1noc(C)c1-c1ccc(C(=O)NCCN2CCOCC2)c2occc12 returned IL-2 act 0 and BRCA1 expr act -12%.
`CCOC(=O)c1c(NC(=O)COC(=O)c2cnccn2)sc(C)c1C` gave gsp antagonist -5%, gsp ag 5%[15.4 µM], IDH1 R132H inh 3%, IL-2 act 3 and BRCA1 expr act 1%.
Cc1ccc(-c2nn(-c3ccccc3)cc2CO)cc1 was read as gsp antagonist 11%, gsp ag -3%[15.4 µM], IDH1 R132H inh 5%, IL-2 act -4 and BRCA1 expr act 7.9µM*.
Screening O=C(CSc1ccc2nnc(-c3ccc(F)cc3)n2n1)N1CCOCC1 returned gsp antagonist 5%, gsp ag 20µM*, IDH1 R132H inh 5%, IL-2 act 0 and BRCA1 expr act 3%.
Cc1ccc2nc(-c3cccnc3)oc2c1 was read as gsp antagonist -1%, gsp ag -2%, IDH1 R132H inh 0%, IL-2 act 2 and BRCA1 expr act 3.2µM*!.
O=C1OCCC1Sc1nnc2c(n1)[nH]c1ccccc12 (configuration not stated) was read as BRCA1 expr act 2%.
`C[C@H]1C[C@H]2[C@@H]3CCC4=CC(=O)C=C[C@]4(C)[C@@]3(F)[C@@H](O)C[C@]2(C)[C@@]1(O)C(=O)CO` gave gsp antagonist -8%, IDH1 R132H inh -4%, IL-2 act 0 and BRCA1 expr act -3%.
For Nc1cccc(-c2nc3ccccc3[nH]2)c1 the results were gsp antagonist -9%, gsp ag 30%, IDH1 R132H inh 1%, IL-2 act -1 and BRCA1 expr act 10µM*.
`COc1ccccc1CC(=O)O/N=C(\N)c1ccccn1` gave gsp antagonist -1%, gsp ag inconclusive, IDH1 R132H inh 1%, IL-2 act 2 and BRCA1 expr act inconclusive.
CCCC(=O)Oc1ccc2[nH]c(C(=O)c3cc4ccccc4[nH]3)cc2c1 was read as BRCA1 expr act 0%.
